Data on 28 compounds can be found in PubChem BioAssay (NCATS).

SMILES strings stand for the structures. Results filed as inconclusive are left out. Entries that show only a call come without a potency. Values without a mark were called inactive. Activity calls are given as the source filed them. Calls come from the whole dose curve; as a rule, active = well fitted inhibition curve with a large enough effect; inconclusive = small, poorly fitted or top-dose-only effect; inactive = flat fitted curve, though single readings scatter.

Test [1] has as its target Calcium and integrin-binding protein 1 (Homo sapiens) (UniProt Q99828). The test can be described thus: Primary qHTS for Identification of Calcium Integrin Binding Protein 1 (CIB1) Competitor (AID 1508620). Note: top concentration of the series differs between compounds. The essentials: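 Fluorescence polarization competition: GST-tagged CIB1 (1 uM final) preincubated with compound 15 min at room temperature, then FITC-labelled alphaIIb peptide (100 nM final) added. After 15 min at room temperature, polarization read at Ex 480/Em 540.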
(Quantitative high-throughput screening tests each substance at several concentrations.)

Test [2] can be described thus: Primary qHTS for inhibitors of nuclear receptor binding SET domain protein 2 (NSD2) in an isogenic RCH-ACV NSD2 p.E1099K mutant (9B) (AID 1645876). Note: nearly all actives have a fitted effect of over 70% in size. Note: potency is the fitted concentration of half-maximal effect.

Sequence of Calcium and integrin-binding protein 1 (Homo sapiens) (Q99828 whole entry, looked up): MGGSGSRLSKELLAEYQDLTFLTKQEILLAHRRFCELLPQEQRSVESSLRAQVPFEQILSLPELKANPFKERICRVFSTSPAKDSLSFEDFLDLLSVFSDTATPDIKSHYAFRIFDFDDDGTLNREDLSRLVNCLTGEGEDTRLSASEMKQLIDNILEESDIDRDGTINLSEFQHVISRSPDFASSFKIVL

In the case of `COc1ccc(C[C@H](N)C(=O)N[C@@H]2[C@H](O)[C@H](n3cnc4c(N(C)C)ncnc43)O[C@@H]2CO)cc1`, the Potency result in test [1] was “inactive”. For the same compound, in test [2], the Potency was 325 nM (active).

As for `CCNC(=O)C1OC(n2cnc3c(N)nc(NCCc4ccc(CCC(=O)O)cc4)nc32)C(O)C1O` (stereo unspecified), the Potency entry in test [1] and in test [2] was “inactive” throughout.

For the compound `O=C1NC(=O)C(c2cn(-c3ccccc3)nc2-c2ccc(F)cc2)N1` (stereo unspecified), the Potency entry in test [1] and in test [2] was “inactive” each time.

With `CC(=O)OCC1(O)CCC2C(COC3OC(CO)C(O)C(O)C3OC(=O)/C=C/c3ccc(O)cc3)=COC(OC(=O)CC(C)C)C21` (stereo unspecified), the Potency result in test [1] and in test [2] was “inactive” in each case.

As to `C=C1CCC2C(C)(C(=O)O)CCCC2(C)C1CCC(C)CC(=O)O` (stereo unspecified), the Potency result in test [1] and in test [2] was “inactive” throughout.

Turning to `CC[C@H](C)[C@H](NC(=O)[C@H]([C@@H](C)CC)N(C)C(C)=O)C(=O)N[C@H](C(=O)N[C@@H](CC(C)C)C(=O)[C@@]1(C)CO1)[C@@H](C)O`, in test [1], the Potency result is “inactive”. In test [2], the Potency is 12.9 nM (active).

For the compound `COC(=O)CC(C)(O)CC(=O)OCc1ccc(O[C@@H]2O[C@H](CO)[C@@H](O)[C@H](O)[C@H]2O)cc1` (stereo partly specified), the Potency entry in test [1] and in test [2] was “inactive” each time.

Turning to `Cc1c2cc(c(C(=O)O)c1C)OC1OC(C(O)C(O)C1O)C(O)C(O)C1OC(O2)C(O)C(O)C1O` (stereo unspecified), the Potency result in test [1] and in test [2] was “inactive” in each case.

For the compound `CC(=O)O[C@@H]1c2c(C)coc2C(=O)[C@@]23O[C@@H]2CC[C@H](C)[C@@]13C`, the Potency entry in test [1] and in test [2] was “inactive” throughout.

For the compound `COc1cc2c3c(cc4ccccc4c3c1O)NC2=O`, the Potency entry in test [1] and in test [2] was “inactive” each time.

On to `CC[C@H]1OC(=O)[C@](C)(F)C(=O)[C@H](C)[C@@H](O[C@@H]2O[C@H](C)C[C@H](N(C)C)[C@H]2O)[C@](C)(OC)C[C@@H](C)C(=O)[C@@H](C)[C@H]2N(CCCCn3cc(-c4cccc(N)c4)nn3)C(=O)O[C@]12C`, for which the Potency entry in test [1] was “inactive”. The Potency in test [2] is 20500 nM (active).

As to `O=C(O)/C=C/c1ccc(O)c(O[C@@H]2O[C@H](CO)[C@@H](O)[C@H](O)[C@H]2O)c1`, the Potency entry in test [1] and in test [2] was “inactive” throughout.

Consider `CC(C)C(N)C(=O)OCCOCn1cnc2c(=O)[nH]c(N)nc21` (stereo unspecified), for which the Potency entry in test [1] and in test [2] was “inactive” in each case.

As for `CC(O)/C=C/C1C(C)C(O[C@@H]2O[C@H](CO)[C@@H](O)[C@H](O)[C@H]2O)C(O)CC1(C)C` (stereo partly specified), the Potency result in test [1] and in test [2] was “inactive” throughout.

For `CC1(C)CCC2(C(=O)OC3OC(CO)C(O)C(O)C3O)CCC3(C)C(=CCC4C5(C)CCC(OC6OC(C(=O)O)C(OC7OC(CO)C(O)C(O)C7O)C(OC7OC(CO)C(O)C(O)C7O)C6O)C(C)(C)C5CCC43C)C2C1` (stereo unspecified), the Potency result in test [1] was “inactive”. Further, in test [2], the activity change, negative = viability loss was -4.92% [at 9.23 µM].

With `C[C@@H]1O[C@@H](O[C@H]2[C@H](O[C@H]3[C@H](O[C@H]4CC[C@@]5(C)C(CC[C@]6(C)C5CC=C5[C@@H]7CC(C)(C)C[C@@H](O)[C@]7(C)CC[C@]56C)[C@@]4(C)CO)O[C@H](C(=O)O)[C@@H](O)[C@@H]3O)OC[C@H](O)[C@@H]2O)[C@H](O)[C@H](O)[C@H]1O` (stereo partly specified), the Potency result in test [1] was “inactive”. The activity change, negative = viability loss in test [2] is 2.23% [at 9.23 µM].

Take `COc1cc(O)cc(C)c1C(=O)O[C@@H]1[C@H](O)[C@@H](CO)O[C@H]1n1ccc(=O)[nH]c1=O`: the Potency entry in test [1] and in test [2] was “inactive” throughout.

As to `OC/C=C/C=C/[C@H]1Cc2cc(O)cc(O)c2O1`, the Potency result in test [1] and in test [2] was “inactive” each time.

Regarding `Cc1cc(Cl)ccc1COc1ccnn1-c1cc(C(=O)O)ccn1`, the Potency result in test [1] and in test [2] was “inactive” each time.

As to `C=C(C(=O)O)[C@H]1C[C@]2(C)[C@@H](O)CC[C@]23O[C@H]1C[C@@H]3C`, the Potency result in test [1] and in test [2] was “inactive” each time.

Turning to `COc1ccc(/C=C\C(=O)O)c(O[C@@H]2O[C@H](CO)[C@@H](O)[C@H](O)[C@H]2O)c1`, the Potency entry in test [1] and in test [2] was “inactive” throughout.

`C=CC(C)(O)C(O)CC1C(C)(O)C(O)C(O)C2C(C)(C)CCCC21C` (stereo unspecified): the Potency result in test [1] and in test [2] was “inactive” in each case.

On to `COC(=O)c1c(C)cc(OC(=O)c2c(C)cc(OC)cc2OC)cc1O[C@@H]1O[C@H](CO)[C@@H](O)[C@H](O)[C@H]1O`, for which the Potency entry in test [1] and in test [2] was “inactive” in each case.

Consider `CC1CC2OC3(OC2C(C)(C)O)C1C1(C)CCC24CC25CCC(O[C@@H]2OC[C@@H](O)[C@H](O)[C@H]2O)C(C)(C)C5CC=C4C1(C)C3O` (stereo partly specified), for which the Potency entry in test [1] and in test [2] was “inactive” in each case.

On to `CC1=CC(=O)CC(C)(C)[C@@]1(O)CC[C@@H](C)O[C@@H]1O[C@H](CO)[C@@H](O)[C@H](O)[C@H]1O`, for which the Potency entry in test [1] and in test [2] was “inactive” in each case.

For `CC1(C)CC[C@]2(C(=O)O[C@@H]3O[C@H](CO)[C@@H](O)[C@H](O)[C@H]3O)CC[C@]3(C)C(=CCC4[C@@]5(C)C[C@@H](O)[C@H](O)[C@](C)(C(=O)O)C5CC[C@]43C)C2C1O` (stereo partly specified), the Potency entry in test [1] and in test [2] was “inactive” each time.

For the compound `CC(=O)N1CCc2ccc(O)c(OC3OC(COC4OCC(O)(CO)C4O)C(O)C(O)C3O)c2C1Cc1ccc(O)cc1` (stereo unspecified), the Potency result in test [1] and in test [2] was “inactive” throughout.

Regarding `OC[C@H]1O[C@@H](Oc2cc(O)c3c(c2)O[C@@H](c2ccc(O)cc2)[C@H](O)C3)[C@H](O)[C@@H](O)[C@@H]1O`, the Potency result in test [1] and in test [2] was “inactive” throughout.
